A number with no mark means an inactive call. How the calls were made is not given here.
Target: VTCN1, Q7Z7D3
Sequence (Q7Z7D3 whole entry): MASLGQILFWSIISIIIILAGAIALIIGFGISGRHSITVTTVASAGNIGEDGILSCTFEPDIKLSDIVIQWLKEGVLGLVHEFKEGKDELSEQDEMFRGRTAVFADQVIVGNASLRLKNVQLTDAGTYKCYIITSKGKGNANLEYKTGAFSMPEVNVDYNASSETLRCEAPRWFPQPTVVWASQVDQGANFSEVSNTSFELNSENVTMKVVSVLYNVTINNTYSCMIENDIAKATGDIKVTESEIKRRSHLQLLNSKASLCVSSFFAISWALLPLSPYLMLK

| Binder | binding in a display sort |
| --- | --- |
| design_608_fd41b8f9-4da9-4c78-93ec-aaa316ed4933_2397_dldesign_0_cycle1_af2pred (protein) RDKLLMYVAAVRGAARIAKDDPEKGKEALEIETEELVEVMAKASEEEAAEAKELAVAAAAEVDPEIAEWVRKFIEEKLKEKR | not found |
| design_609_7ee6ce64-4629-41e8-bcb4-ba0da017284d_478_dldesign_0_cycle1_af2pred (protein) DAVKKAAEEAAKEAAKHPKGEKIAKAIEKGAEVAIKNSDKSFSQAAGDGASTIISLLGKEAGVDAIEAQDYADYWLDLVEKNS | not found |
| design_609_7ee6ce64-4629-41e8-bcb4-ba0da017284d_367_dldesign_0_cycle1_af2pred (protein) KRKEEQLEKLKKLAEELEKKAKEYEKDKNFKEVAKAYKEAAKKLKEAAKTGDSKVAHEARQKAAEAEWLEKKAK | not found |
| design_608_fd41b8f9-4da9-4c78-93ec-aaa316ed4933_2275_dldesign_0_cycle1_af2pred (protein) MEKVKEEAEKLREEAEKAAKAGDVKAVSEAAHKLAELAAEAERESEEAGKVAREALRELREEAKAALAKRAAAAAA | not found |
| design_609_7ee6ce64-4629-41e8-bcb4-ba0da017284d_738_dldesign_0_cycle1_af2pred (protein) MEEALARIDAALKRAKELAKEAEKAGDKKAAAEMESAIAFAEQQRENALKGSPEYAKKAAEAAEAYTDRKIKRAEEIRKKK | not found |
| design_609_7ee6ce64-4629-41e8-bcb4-ba0da017284d_654_dldesign_0_cycle1_af2pred (protein) AAAEQAKLKAEAKALMAAMKAAGKAGDVAAVEAAAKAALAKAKELAKIDPALGSKLAAEIHETRAEALSTARKTREEKKKEEELKK | not found |
| design_608_fd41b8f9-4da9-4c78-93ec-aaa316ed4933_2208_dldesign_0_cycle1_af2pred (protein) AAAAAAKAKALADAAKKAAKEYVKYAKEEDPEKGRKLLYEDMKKAYALAKADPALAPAAKEIAKIAQEAFQEIADIIGEKK | not found |
| design_609_7ee6ce64-4629-41e8-bcb4-ba0da017284d_250_dldesign_0_cycle1_af2pred (protein) MEEVKKKAEKALKEAKAALKEAKALGNEEAIKAAEQAIKFAKKALEYAEKGDLNGAEAYLEAAKHALKVAKDAIKAAKKAA | not found |
| design_608_fd41b8f9-4da9-4c78-93ec-aaa316ed4933_2434_dldesign_0_cycle1_af2pred (protein) AAEEAIKKAKKIVEEAVKIMEEAGKKNPEYKEEFEKKNKKIKELLKEAEKLVKEGKKEEGIKTAVKAAHEAREAKAEAEWILRRN | not found |
| design_608_fd41b8f9-4da9-4c78-93ec-aaa316ed4933_2202_dldesign_0_cycle1_af2pred (protein) DEYLKEAEKVYKETKKVIEEAKKKEKEEALKEIAKATQEATMKLTELAAEAAREGDKETAEKIRELRRELIEYATKVAEEVKAK | not found |
| design_609_7ee6ce64-4629-41e8-bcb4-ba0da017284d_401_dldesign_0_cycle1_af2pred (protein) AIEELIKKGKERGEKAAKRVKEGTMTPEAAKDIFKNIIKELAKAGGEEEGKKIALEGADLLAEADPEFGKKFKKEVEKE | not found |
| design_608_fd41b8f9-4da9-4c78-93ec-aaa316ed4933_2418_dldesign_0_cycle1_af2pred (protein) NKLLKEAIEALKKGIEAAKKGDLMEAQAYFTEARFYAEKYAKENPEYKEKAEKAAELAKEAIKTNGTPEAIKLAEEARKLLEEI | not found |
| design_608_fd41b8f9-4da9-4c78-93ec-aaa316ed4933_2179_dldesign_0_cycle1_af2pred (protein) MKEEEAKKAIEEAKKAIKEAREVGKELAKKDPSKKAFVDEAAKKLHELREKLAEAESLLKKDPEKAKKLAEEVKKKAKEIKKELEKA | not found |
| design_608_fd41b8f9-4da9-4c78-93ec-aaa316ed4933_2160_dldesign_0_cycle1_af2pred (protein) MEEKAKKYLEAAKKAKKYAEYAAKIDKEAAEKAKEAAKLLEEAAKLYLEGADEEEIEKASKKAAEKLGEARFEYNVVKQKEKRK | not found |
| design_609_7ee6ce64-4629-41e8-bcb4-ba0da017284d_21_dldesign_0_cycle1_af2pred (protein) SLEEELNKKKTEELIEEGIKALKEYAEKGKLEEGKAIASKKVQEAFDLGYEEGREAARKVREAYDKLAKEIEKKKA | not found |
| design_609_7ee6ce64-4629-41e8-bcb4-ba0da017284d_739_dldesign_0_cycle1_af2pred (protein) SEASKAAAEAYEKLAETEYLAKKAKESNAEEAEKYAKEAKEAAKEAIEAAKKAAELAPEGAPLMKKVEEKAKKAAEEAEKYAKKKK | not found |
| design_609_7ee6ce64-4629-41e8-bcb4-ba0da017284d_81_dldesign_0_cycle1_af2pred (protein) SKALADALRAAQRALRALGRRAAALDPALAAEVTAALFAVYDQSTAEAAKAAADAAVAAATARIAALEAAA | not found |
| design_609_7ee6ce64-4629-41e8-bcb4-ba0da017284d_287_dldesign_0_cycle1_af2pred (protein) MLKEEAKKVAEKGKKEGKYEEAIKELSEIAAKAYELAAEKLLDKETKEEGEKYREAARLARELGKELEKAA | not found |
| design_609_7ee6ce64-4629-41e8-bcb4-ba0da017284d_519_dldesign_0_cycle1_af2pred (protein) SEEAERELTLAKGYAELAKELAEQGPKAAKSAVKDAEKEAKEAEKIDPEVGKKAKELAEEAKKYVEEKEK | not found |

| Binder | binding in a display sort |
| --- | --- |
| design_609_7ee6ce64-4629-41e8-bcb4-ba0da017284d_829_dldesign_0_cycle1_af2pred (protein) LEEELKKAIEEAKKAVKELKEAAKKRPLTPEEIAKLVTKVSNELGKVRFLSAEALVNKKYEKVGEEGRKAAKEIREEAKEAIKLSKEK | not found |
| design_608_fd41b8f9-4da9-4c78-93ec-aaa316ed4933_2353_dldesign_0_cycle1_af2pred (protein) SNKEEADLLRELARAAKAAGAALAALAAADPSEAARAAALKAEFSQALFDAADGKLNEAEIKAIIARMEAVAAAA | not found |
| design_608_fd41b8f9-4da9-4c78-93ec-aaa316ed4933_1996_dldesign_0_cycle1_af2pred (protein) AEKAKELREQAEKLREEARKYAEYAPPEVVHELYQAAAESISYFNLAEKGEATEEQIKEGEEAFKKLKELTEEIKERAKKAEEEA | not found |
| design_608_fd41b8f9-4da9-4c78-93ec-aaa316ed4933_2496_dldesign_0_cycle1_af2pred (protein) EEEVREEAERIRERAKEIAEKAKKLAEEAEKDPSKAKEAEEKSRKLAEELRELGERARELGDEEAARAAAEAAAVAHEARAEAYAIAN | not found |
| design_609_7ee6ce64-4629-41e8-bcb4-ba0da017284d_297_dldesign_0_cycle1_af2pred (protein) SPEEMIKKGKELVEKRLEKAKKTAEEKTPEEAKREAEAAVAFAEGVAEALAKHPEAAAAGEALLKETKEEAEKIIKKAKE | not found |
| design_609_7ee6ce64-4629-41e8-bcb4-ba0da017284d_741_dldesign_0_cycle1_af2pred (protein) EKELAEEVIKKIKEKAEKAIKEGVSREEAEKVIKEIEELATKASWEAPEYAKELNRAAKEEKKKIKKAVEEREA | not found |
| design_608_fd41b8f9-4da9-4c78-93ec-aaa316ed4933_1906_dldesign_0_cycle1_af2pred (protein) DVKKEAEKLRDKGKERAKRRLEDAKKISPQYAEAAYEALEQASKNAKKLAEKYPEAKEIYEELAKYFEEQAKKAKEIAE | not found |
| design_608_fd41b8f9-4da9-4c78-93ec-aaa316ed4933_2334_dldesign_0_cycle1_af2pred (protein) MTPEEKQEMVKQAVELVKNAKGAFDALEAADLIIEAYEKDPEAGKQAIEAAKAEAEKKIKENPLLGKTALRMIENAEIAMKNLE | not found |
| design_609_7ee6ce64-4629-41e8-bcb4-ba0da017284d_91_dldesign_0_cycle1_af2pred (protein) SDLENNKKALQYAEAAAEAAEFGSLKAAQGLLKKAAELATDEETKKLLLEAAEKEDLKELLKLAKEAAKKLKKNVE | not found |
| design_609_7ee6ce64-4629-41e8-bcb4-ba0da017284d_665_dldesign_0_cycle1_af2pred (protein) MDEEKLKMAEEEMKEGEKYAKAAKAALKKGDAKKAATLASEALASYNAAAHLYELAGDKEKAKKALEEGKKVVEEVGAAVKA | not found |
| design_609_7ee6ce64-4629-41e8-bcb4-ba0da017284d_143_dldesign_0_cycle1_af2pred (protein) EEEKKELLESESYAIQAAHAVAAKDPATAEEAKEAFEYVALVGVEKARELLEKAKTDAESLKAAVAEAKELAKEVKKKLE | not found |
| design_608_fd41b8f9-4da9-4c78-93ec-aaa316ed4933_2157_dldesign_0_cycle1_af2pred (protein) SELEEEIKKLAKELNEAIMKLADLASPEETREAAKKALEAKKLAKEDPEKGLEKLKEALKETKKLLEKAEKEN | not found |
| design_608_fd41b8f9-4da9-4c78-93ec-aaa316ed4933_2243_dldesign_0_cycle1_af2pred (protein) DEAKKEAAKAAQKAYEAIAEAEQAIRSGNAEELKKAAEEAKKAAKEAEKAAKKSKDKEVKEELKRVAKKAKEAAKKAKEAAKKLEA | not found |
| design_609_7ee6ce64-4629-41e8-bcb4-ba0da017284d_730_dldesign_0_cycle1_af2pred (protein) SEQAKEELEKQEKVKEVAKKVRKALKELEEAGDEEAKKEAEKLRKEASEARLLAADDPEKGLEEMKKVLEKAEKKLKEVKAKL | not found |
| design_609_7ee6ce64-4629-41e8-bcb4-ba0da017284d_830_dldesign_0_cycle1_af2pred (protein) MESLKETFEKMAKLVKKFAEYLEKLDPEAGKKTLEILKKGEEAKTPSEAISLVLRAAVYGAKELGKYDKELALEKLEKVFDL | not found |
| design_609_7ee6ce64-4629-41e8-bcb4-ba0da017284d_97_dldesign_0_cycle1_af2pred (protein) NKLEEAKKAVKKLKELAKKAKEVAKDLKKTEELVKKAEEEYKKAIKLAREAAKEGDEETKKEAKKLAEEAHEAYNEALLALVKARE | not found |
| design_608_fd41b8f9-4da9-4c78-93ec-aaa316ed4933_1926_dldesign_0_cycle1_af2pred (protein) DAEEEAKKLKEEAEKKLKEIKQMAKDGTATVEEIEKERKEGIEALKKAAKLVPEKKEEYAKLAEEIVEAYSDAYYESLKKERE | not found |
| design_609_7ee6ce64-4629-41e8-bcb4-ba0da017284d_123_dldesign_0_cycle1_af2pred (protein) GAKAVAAAAHDGYQAIAEASKDAEELKKAEEAGLKAVEETGKATGDTATAKAAKERLKRYADRELKKSKKKEEEKKKKLLE | not found |
| design_609_7ee6ce64-4629-41e8-bcb4-ba0da017284d_187_dldesign_0_cycle1_af2pred (protein) AEAEKAKAEEAAKVAEEKIKKVEKLDPKKAEELRKKLKEAMAKPDAYKAVAKVSHDAYEALAEAEWEKRK | not found |

— publication PMC13494018
